A selection follows.
aSyn 5UTR act – Activators via SNCA 5'UTR binding, MLPCN | AID 1814, 2009 | alpha-synuclein 5'UTR reporter, activators screen | 300,000 tested, 7.1% active | activity score, % (tested at 7.5 µM), hits read low; in the data active means activity score below about -60%
* marks the source's active call; other numbers are inactive results.

How did CC(NC(=O)COC(=O)c1ccc2c(c1)S(=O)(=O)N=C1CCCCCN12)C12CC3CC(CC(C3)C1)C2 (stereo not drawn) do in these assays?
aSyn 5UTR act: 68

What do the screens show for `CSCc1ccc(C(=O)Nc2ccc(C(N)=O)cc2)cc1`?
aSyn 5UTR act: -141*

What do the screens show for `CCCC(=O)NC(c1ccc2c(c1)OCO2)c1cc(Cl)c2cccnc2c1O` (stereo not drawn)?
aSyn 5UTR act: 80

What do the screens show for `COc1ccc(NC(=S)Nc2ccc3snnc3c2)cc1`?
aSyn 5UTR act: -107*

How did Cn1c(=O)c(C(=O)Nc2ccccc2S(N)(=O)=O)c(O)c2ccccc21 do in these assays?
aSyn 5UTR act: -64*

What do the screens show for `Clc1ccc(OCc2cn3ccccc3n2)c2ncccc12`?
aSyn 5UTR act: -158*

What do the screens show for `CN1N=C2c3ccccc3CCC2C1c1ccc(C(F)(F)F)cc1` (stereo not drawn)?
aSyn 5UTR act: -72*

Results for Cc1cc(NC(=O)c2cnn3cccnc23)no1 ?
aSyn 5UTR act: -83*

What do the screens show for `Cc1ccc(S(=O)(=O)c2nc(S(C)(=O)=O)sc2N2CCCCCC2)cc1`?
aSyn 5UTR act: -113*

What do the screens show for `Brc1ccc(CSc2nnc(-c3ccco3)o2)cc1`?
aSyn 5UTR act: -78*

Results for Cc1cc(CNC(=O)Nc2ccc3c(c2)OCO3)nn1C ?
aSyn 5UTR act: -80*

Results for COc1ccccc1NC(=O)COc1ccccc1 ?
aSyn 5UTR act: -91*

How did CCOC(=O)CSc1nc2ccccc2c(=O)n1NC(=O)c1ccccc1 do in these assays?
aSyn 5UTR act: -66*

What do the screens show for `CCOC(=O)c1sc(=NC(=O)c2cccc(Br)c2)n(C)c1C`?
aSyn 5UTR act: -188*

How did CC(=O)Nc1ccc(OCc2cccc3ccccc23)cc1 do in these assays?
aSyn 5UTR act: 92

How did Cc1ccc(OCc2cc(C(=O)NCC(C)(C)N3CCOCC3)no2)cc1C do in these assays?
aSyn 5UTR act: -122*

Results for C#CCOc1ccc(/C=C2\SC(=S)N(Cc3cccnc3)C2=O)cc1 ?
aSyn 5UTR act: -82*

How did O=C(NCc1cccs1)Nc1ccc(Cl)cc1 do in these assays?
aSyn 5UTR act: -99*

How did N/C(=N\OC(=O)c1ccc(F)cc1)c1ccc(Br)cc1 do in these assays?
aSyn 5UTR act: -143*

How did CCOc1ccc(NC(=O)c2cccc3ccccc23)cc1 do in these assays?
aSyn 5UTR act: -318*

Results for O=C(Nc1cc(Br)ccc1O)c1cc(-c2ccccc2)on1 ?
aSyn 5UTR act: -131*

What do the screens show for `Cc1ccc(CNC(=O)Nc2ccc(Cl)cc2)cc1`?
aSyn 5UTR act: -99*

Results for O=C(Nc1sc2c(c1C(=O)O)CCCCC2)c1cccs1 ?
aSyn 5UTR act: -80*

How did Cc1ccc2sc(N3CCN(C(=O)c4ccc([N+](=O)[O-])o4)CC3)nc2c1C do in these assays?
aSyn 5UTR act: -76*

How did N#C/C(=C/c1ccc(N2CCCC2)c([N+](=O)[O-])c1)c1nc2ccccc2[nH]1 do in these assays?
aSyn 5UTR act: -78*

How did Cc1nn(-c2ccccc2)cc1C(=S)Nc1ccccc1 do in these assays?
aSyn 5UTR act: -171*

What do the screens show for `CC(C)(C)c1ccc(NC(=O)CC2(C(F)(F)F)OCCO2)cc1`?
aSyn 5UTR act: -112*

What do the screens show for `Nc1nc(CSc2ncn(-c3ccccc3)n2)cs1`?
aSyn 5UTR act: -154*

How did O=C(/C=C/c1ccc(S(=O)(=O)NCc2ccco2)cc1)NCc1ccccc1Cl do in these assays?
aSyn 5UTR act: -72*

What do the screens show for `Nn1c(SCc2ccccc2)nc2c(cnn2-c2ccccc2)c1=O`?
aSyn 5UTR act: -90*

How did COc1ccc(NC(=O)c2ccc(C)o2)c([N+](=O)[O-])c1 do in these assays?
aSyn 5UTR act: -102*

What do the screens show for `CC1CC(C)(C)Nc2ccc(OC(=O)c3ccco3)cc21` (stereo not drawn)?
aSyn 5UTR act: 70

What do the screens show for `CCc1ccc(N2NC(=O)/C(=C/C=C/c3ccco3)C2=O)cc1`?
aSyn 5UTR act: -78*

Results for CCCn1ncc2c(Nc3ccc(C)c(C)c3)ncnc21 ?
aSyn 5UTR act: -92*

How did O=C(N/N=C/c1cn(-c2ccccc2)nc1-c1ccc2c(c1)OCCO2)c1ccncc1 do in these assays?
aSyn 5UTR act: -99*

How did COc1ccc(OC)c(-c2cc(C(=O)Nc3c(C)nn(Cc4ccccc4C)c3C)no2)c1 do in these assays?
aSyn 5UTR act: 60

How did O=C(NNC(=O)c1ccccc1O)c1cccc(Br)c1 do in these assays?
aSyn 5UTR act: -133*

How did NC(=O)Cn1c(=O)n(Cc2ccco2)c(=O)c2c3c(sc21)CCCCC3 do in these assays?
aSyn 5UTR act: -80*

Results for N#Cc1ccccc1NC(=O)c1ccc2c(Cl)c3c(nc2c1)CCCC3 ?
aSyn 5UTR act: -219*

What do the screens show for `O=C(Nc1ccc(-n2cnnn2)cc1)c1cn2ccccc2n1`?
aSyn 5UTR act: -89*

Results for O=C(Nc1ccc(Oc2c(F)c(F)c(F)c(F)c2F)cc1)OC1CCN2Cc3ccccc3N=C12 (stereo not drawn) ?
aSyn 5UTR act: 104

Results for Cc1nc2c(ccc3nc(NC(=O)C4CC4)sc32)s1 ?
aSyn 5UTR act: -121*

How did N#Cc1c(/N=C/c2cc3ccccc3s2)sc2c1CCC2 do in these assays?
aSyn 5UTR act: -150*

Results for Cc1ccccc1S(=O)(=O)Cc1ccc(C(=O)N2CCN(c3cccc(C)c3C)CC2)o1 ?
aSyn 5UTR act: 101

How did COCc1cc(C)nc2sc(C(=O)NN)c(-n3cccc3)c12 do in these assays?
aSyn 5UTR act: 71

What do the screens show for `CNC(C)C#Cc1ccc2oc3cccc(OC)c3c(=O)c2c1` (stereo not drawn)?
aSyn 5UTR act: -128*

How did CCCc1nc2oc3ccccc3c(=O)c2c(=O)n1-c1ccccc1 do in these assays?
aSyn 5UTR act: -153*

What do the screens show for `Cc1ccn2cc(-c3cccc(NC(=O)c4ccccc4)c3)nc2c1`?
aSyn 5UTR act: -82*

Results for CC(C)(C)NCC(=O)N/N=C/c1ccc(OCc2ccccc2)cc1 ?
aSyn 5UTR act: -72*

How did COCC(=O)n1nc(-c2ccccc2)nc1NCc1ccc(N(C)C)cc1 do in these assays?
aSyn 5UTR act: -83*

Results for O=C(O)c1ccc(NC(=S)NC(=O)c2ccc(-c3ccccc3)cc2)cc1 ?
aSyn 5UTR act: -97*

How did CCOC(=O)c1[nH]c2ccc(OC)cc2c1C do in these assays?
aSyn 5UTR act: -122*

What do the screens show for `COc1ccc(C(=O)CSc2nccn2C)c(OC)c1`?
aSyn 5UTR act: -80*

How did Nc1c(C(=O)Nc2ccccc2F)sc2nc(-c3cccnc3)ccc12 do in these assays?
aSyn 5UTR act: -88*

What do the screens show for `CC(NC(=O)Nc1ccc2c(c1)OCO2)C1CCCO1` (stereo not drawn)?
aSyn 5UTR act: -112*

Results for O=C(N/N=C\c1cn[nH]c1-c1ccccc1)c1cccnc1 ?
aSyn 5UTR act: -67*

How did O=C(Nc1ccccc1OC(F)F)c1cc2c(s1)CCC2 do in these assays?
aSyn 5UTR act: -161*

Results for Clc1ccc(Nc2nc(C3CC3)cs2)cc1 ?
aSyn 5UTR act: -190*

How did O=C(NC(=S)Nc1nc2c(ccc3ccccc32)s1)c1cccs1 do in these assays?
aSyn 5UTR act: -63*

What do the screens show for `O=c1oc2ccccc2cc1-c1nc(-c2cccs2)cs1`?
aSyn 5UTR act: -133*

Results for Cc1ccccc1-c1noc(-c2ccc(Cl)cc2)n1 ?
aSyn 5UTR act: -192*

What do the screens show for `Cc1ccnc(NC(=O)CSc2ccc3c(c2)OCCO3)c1`?
aSyn 5UTR act: -114*

What do the screens show for `COc1ccc(C(=O)/C=C/c2cn(CC(O)CN3CCN(C)CC3)c3ccccc23)cc1OC` (stereo not drawn)?
aSyn 5UTR act: -62*

What do the screens show for `CN1CCN(Cn2cc(/C=C/C(=O)c3ccccc3)c3ccccc32)CC1`?
aSyn 5UTR act: -312*

Results for O=C(Cc1ccccn1)c1ccc(F)cc1 ?
aSyn 5UTR act: -64*

Results for Cc1ccc(C(=O)Nc2ccsc2C(=O)O)cc1 ?
aSyn 5UTR act: -141*

How did O=c1cc(N2CCN(c3ccc(F)cc3)CC2)[nH]c(=O)n1C1CCCCC1 do in these assays?
aSyn 5UTR act: -107*
